Laboratory results taken from PubChem BioAssay.

Tested on: Wnt5a (protein binding on small-molecule microarray)
Assay: small molecules binding Wnt5a protein – biophysical, small-molecule microarray, 635/667 nm fluorescence, primary screen (AID 1142);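 further: fluorescence read at 667 nm with signal to noise per printed feature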
Conditions: 635 nm fluorescence, higher = more signal

Compound | composite z-score
[N-]=[N+]=Nc1ccccc1C[C@@]1(C(=O)NCC(O)CO)N=C(c2ccc(OCCCO)cc2)O[C@@H]1c1ccccc1 (some centres undefined) | 0.674
C=C(CCCC)/C(=C/C[C@H](OC(=O)c1ccncc1)c1cccc(OCCO)c1)c1cnc2ccccc2c1 | 0.24
COCCOC(=O)N1C(=O)[C@@]2(c3cc(C#Cc4ccc(OC)cc4)ccc31)[C@H](c1ccc(OCCO)cc1)N1[C@H](c3ccccc3)[C@H](c3ccccc3)OC(=O)[C@H]1[C@@H]2C(=O)NC[C@H](O)c1ccccc1 | 0.316
CCOC(=O)C1=CC[C@@H](c2ccc(OC)cc2)N(S(=O)(=O)c2ccc(C)cc2)[C@H]1c1ccc(C)cc1 | 0.151
COCCOC(=O)N1C(=O)[C@@]2(c3cc(C#CCCO)ccc31)[C@H](c1ccc(OCCO)cc1)N1[C@H](c3ccccc3)[C@H](c3ccccc3)OC(=O)[C@H]1[C@@H]2C(=O)N1CCCCCCC1 | 0.827
COC(=O)[C@@]1(Cc2ccc(F)cc2)[C@H]2c3cc(C(=O)N4CCCC4)n(Cc4cc(F)cc5c4OCOC5)c3C[C@H]2CN1C(=O)c1ccccc1 | 0.547
C=C(CCCC)/C(=C/C[C@H](OC(=O)c1ccncc1)c1ccc(OCCO)cc1)c1cnc2ccccc2c1 | 0.766
C=CCOC(=O)[C@@H]1[C@H]2C(=O)O[C@H](c3ccccc3)[C@H](c3ccccc3)N2[C@H](c2ccc(OCCOC(=O)[C@H]3C[C@H]4C(=O)N5CCC[C@H]5C(=O)N4[C@H]3c3cccc(OCCO)c3)cc2)[C@@]12C(=O)Nc1ccc(I)cc12 | 0.473
COc1ccc([Si](C)(C)[C@H]2[C@H](CC(=O)N3Cc4ccccc4C[C@H]3CO)O[C@@]3(C(=O)N(C)c4c(Br)cc(C)cc43)[C@@H]2C)cc1 | 0.144
